# Compound activity: PubChem BioAssay, National Center for Advancing Translational Sciences (NCATS)
# Pf growth 48h = inhibits P. falciparum growth in the first generation, 48 h | P. falciparum luciferase growth in erythrocytes, 48 h | Potency, µM (highest dose often 28.7 µM), for the others: at the highest dose activity change, negative = inhibition, actives largely listed as inhibitors | 5.9% of 310,000 active; note: potency is the fitted concentration of half-maximal effect; % is set by controls: 0 for no effect and ±100 for the full control effect
#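 Erythrocytes infected with P. falciparum carrying an integrated firefly luciferase reporter (2% hematocrit, 0.1% parasitemia final) were exposed to compounds in RPMI 1640 with 0.5% Albumax at 37 C, 5% CO2. Growth inhibition was scored as reduced luminescence.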
# NS1 inh = influenza NS1 inhibition; AID 2326; 0.4% of 270,000 active; Potency, µM (top dose mostly 46.1 µM), without a hit: top-dose activity, positive = more growth; calls by dose curve; note: potency is the fitted concentration of half-maximal effect; actives are rising curves; nearly all actives have a fitted effect of over 50% in size
#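 Recovery from NS1-induced slow growth read by OD600 in budding yeast switched to galactose assay medium (pH 6.0, -URA) at 1:100 dilution. Compound 23 nl per well; the matching strain lacking NS1 serves as control.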
# Pf growth 96h = inhibits malaria parasite growth, 96 h; 6.9% of 320,000 active; Potency, µM (highest dose often 28.7 µM), for inactives: at the highest dose activity change, negative = inhibition, actives largely listed as inhibitors; P. falciparum luciferase reporter growth, 96 h; AID 504834; note: potency is the fitted concentration of half-maximal effect; % is set by controls: 0 for no effect and ±100 for the full control effect
#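 Compounds incubated with erythrocytes infected by luciferase-expressing P. falciparum (2% hematocrit, 0.05% parasitemia final) for 96 hours, 37 C in 5% CO2. Growth inhibition scored as decreased luciferase luminescence.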
# Shiga inhibitor = blocks Shiga toxin action in Vero cells | Vero cells, Shiga toxin protein synthesis inhibition reporter | inhibition, % at 38.7 µM | 9.2% of 290,000 active | AID 2315; in the data active = inhibition mostly above about 28%, no sharp cut-off; inactive = mostly below about 43%; note: 0% is about no effect
# Giardia FBPA inh = blocks Giardia fructose-bisphosphate aldolase activity | purified Giardia FBPA | 0.71% of 290,000 active | A8B2U2 | AID 2451 | Potency, µM (top dose mostly 59.6 µM), inactives show at the top dose activity, negative = inhibition, actives largely listed as inhibitors; note: potency is the fitted concentration of half-maximal effect; % is set by controls: 0 for no effect and ±100 for the full control effect; nearly all actives have a fitted effect of over 55% in size
# Target sequence (A8B2U2 whole entry, looked up): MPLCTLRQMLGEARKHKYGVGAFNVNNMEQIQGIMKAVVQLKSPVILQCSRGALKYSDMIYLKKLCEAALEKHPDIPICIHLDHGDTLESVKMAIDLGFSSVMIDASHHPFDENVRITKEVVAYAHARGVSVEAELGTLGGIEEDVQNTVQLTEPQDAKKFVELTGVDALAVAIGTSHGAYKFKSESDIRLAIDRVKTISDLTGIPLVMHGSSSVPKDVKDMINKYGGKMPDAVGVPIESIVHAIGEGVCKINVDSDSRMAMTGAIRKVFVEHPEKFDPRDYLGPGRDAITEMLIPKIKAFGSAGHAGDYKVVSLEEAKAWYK
#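 40 nM FBPA preincubated 10 min at RT with compound (up to 57.5 uM final), then substrate plus GAPDH/TPI/NAD/arsenate coupling and diaphorase/resazurin added. Fluorescence read after 20 min at RT, 525/598 nm.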
# Cycloheximide cs = affects cycloheximide protein synthesis inhibition readout, counter-screen; cell reporter, cycloheximide protein synthesis inhibition counterscreen; 12% of 300,000 active; max response, %; AID 2314; in the data active = max response mostly above about 13%, no sharp cut-off; inactive = mostly below about 14%; note: read at 38.3 µM for the half of the compounds with a filed dose; 0% is about no effect
# * = called active by the depositor; i = inactive; ? = inconclusive; / = no result shown; + = active, no number; [ ] = remark or other dose. In the library only some 21% were active in any assay of this set; here they are far more common. Unless noted, calls come from the whole dose curve; as a rule, active = well fitted curve in the direction sought with a large enough effect; inconclusive = small, poorly fitted or top-dose-only effect, or another doubt; inactive = no such curve, though single readings can be large; an effect the other way counts as inactive or inconclusive.
SMILES,Pf growth 48h,NS1 inh,Pf growth 96h,Shiga inhibitor,Giardia FBPA inh,Cycloheximide cs
COc1cc2c(cc1OC)C(C(=O)c1ccc(OC)c(OC)c1O)=NCC2,/,/,/,/,-28.4%,/
CCOC(=O)N1CCC(NS(=O)(=O)c2ccc(C#N)cc2)CC1,?,0.9%,13.7%,3.2,4.2%,-1.6
COc1ccc(CNC(=O)Nc2ccc(OC)cc2)cc1,9.3%,3.9%,/,-4.8,3.6%,-3.1
O=C1N/C(=C\c2ccc(O)cc2)C(O)=C1C=NCc1ccccc1,?,-6.2%,12.3%,14.4,-0.7%,15.9*
CCCCCCCCOC(=O)c1c(CSC(=N)N)n(C)c2cc(Br)c(OC(C)=O)cc12,?,8.2%,10.4µM*,-9.5,2.2%,-3.0
CC(C)(C)NC(=S)NNC(=O)c1cccc(Br)c1,169.3%,/,-7.1%,74.3*,1.7%,40.4*
O=C(c1ccc(S(=O)(=O)N2CCCC2)cc1)N1CCCc2ccccc21,34.0%,-53.5%,-6.6%,29.6,9.7%,2.1
Cc1ccc(C(=O)CCC(=O)Nc2ccc(C)cn2)cc1,3.3%,/,2.7%,/,/,/
O=C(Nc1cccc(-c2ccc(N3CCOCC3)nn2)c1)c1ccccc1,73.3%,/,37.4%,/,/,/
O=C(NCc1ccc(F)cc1)c1cc2ccccc2o1,-1.4%,-10.6%,-10.0%,31.9,1.2%,14.1*
O=C(N/N=C1\CC2CC=CC12)c1ccc(O)cc1 (stereo not given),17.2%,/,?,51.0*,-6.6%,29.8*
COc1ccc(C2C(C(=O)N3CCC(C(N)=O)CC3)CC(=O)N2c2ccc(OC)cc2)cc1 (stereo not given),?,/,5.22µM*,-3.6,3.2%,6.1
O=C(Nc1ccc([N+](=O)[O-])cc1)c1cc2ccccc2nc1Cl,?,16.7%,?,8.3,-1.8%,20.1*
Cc1ccc(C(NC(=O)c2cccc(S(=O)(=O)N3CCN(C)CC3)c2)c2ccccc2)cc1 (stereo not given),14.7µM*,/,?,/,/,/
CCNS(=O)(=O)c1ccc(CCC(=O)N2CCC(C)CC2)cc1,4.0%,6.8%,74.8%,-1.9,11.4%,-2.8
CCC(=O)Nc1ccc2nc(C3CC3)n(Cc3ccccc3)c(=O)c2c1,65.4%,?,-18.6%,33.4,3.9%,11.4
N#C/C(=C\c1cccc(Br)c1)C(=O)N1CCCCC1,3.5%,-118.8%,11.5%,-8.6,8.1%,11.2
CSc1ccccc1OCc1cc(C(=O)NCCn2ccnc2C)no1,-17.6%,6.9%,?,40.1,6.8%,2.1
COc1ccc(-c2cc(C(F)(F)F)c(C#N)c(=O)[nH]2)cc1,4.2%,0.7%,22.8%,-0.9,-2.8%,-2.3
CCOc1ccc(OCCC(=O)N(CC)CC(=O)Nc2c(F)cccc2F)cc1,-27.9%,/,-22.4%,/,/,/
NC(=[SH+])N=N/C=C1/C=CC=CN1.O=S(=O)(O)O.[Fe],/,5.2%,/,/,/,/
COc1ccccc1/C=C/C(=O)c1ccc(NC(C)=O)cc1,-29.2%,-19.8%,0.0%,32.2,1.2%,21.3*
CCOC(=O)c1ccc(NC(=S)Nc2ccccn2)cc1,35.4%,?,16.0%,39.8*,-7.4%,26.5*
Cc1ccc([S+](=O)([O-])N(c2ccccc2)[S+](=O)([O-])C(F)(F)F)cc1,/,/,/,/,0.7%,/
COc1ccc(C(=O)Nc2cccc(C(=O)N/N=C/c3ccc(OC)cc3OC)c2)cc1,139.9%,-10.0%,?,47.0,/,39.4*
SMILES,Pf growth 48h,NS1 inh,Pf growth 96h,Shiga inhibitor,Giardia FBPA inh,Cycloheximide cs
Cc1ccc(NC(=O)/C(C#N)=C/c2ccsc2)c(C)c1,?,8.2%,?,101.8*,-0.3%,43.4*
CC(=O)c1cccc(NC(=O)c2noc3c2CCc2ccccc2-3)c1,i,/,-28.9%,65.9*,-0.7%,34.8*
CC(=O)Nc1ccc(N(CC(=O)NC2CCCCC2)C(=O)Cn2nnc(-c3ccccc3)n2)cc1,-16.8%,14.0%,-11.0%,-12.0,2.3%,-4.1
Cc1c(C(=O)O)nc(/C=C\C(=O)O)[nH]c1=O,/,-2.0%,/,/,/,/
C=CCn1c(CSc2nnc(-c3ccccc3)n2C)n[nH]c1=S,?,7.2%,-20.4%,1.5,?,-5.9
O=C1NCC(O)=C1C=NCCCO,17.8%,-9.6%,?,-3.6,6.5%,0.8
Cc1nonc1NC(=O)CSc1nnc(N)s1,24.9%,6.8%,6.8%,-6.1,8.0%,-10.4
COc1ccc2[nH]c(=O)c(CN(Cc3ccco3)C(c3nnnn3Cc3ccccc3)C(C)C)cc2c1 (stereo not given),/,24.3%,3.29µM*,-33.8,-6.9%,1.3
O=[N+]([O-])c1nn(-c2ccc(Cl)cc2)n(O)c1=NCc1ccncc1,2.94µM*,-9.5%,-19.2%,36.5,-1.9%,17.0
COc1ccc(CCNC(=S)N2CCN(S(=O)(=O)c3ccc(C)cc3)CC2)cc1,2.94µM*,/,2.62µM*,/,/,/
COc1cccc(NC(=O)CC(=O)c2ccccc2)c1,5.2%,1.5%,129.3%,100.4*,17.8%,58.6*
CCOC(=O)N1CCN(C(=O)Nc2sc3nc4n(c(=O)c3c2C)CCC(C)CC4)CC1 (stereo not given),11.7µM*,4.8%,13.1µM*,18.0,-0.1%,-2.7
O=C(/C=C/c1ccc([N+](=O)[O-])cc1)N1CCN(c2ccccc2F)CC1,21.1%,7.8%,20.7%,46.0*,-1.7%,14.9*
CC(=O)Nc1nnc(CSCc2ccccc2F)s1,12.6%,0.0%,7.5%,27.7,0.2%,23.3*
COc1ccc(-c2noc(CCCOc3ccc(Cl)cc3Cl)n2)cc1,56.4%,3.1%,14.9%,-10.2,-2.2%,-1.0
Cc1cc(-c2c(C(=O)N3CCOCC3)c(C)nn2-c2ccccc2)no1,31.8%,-1.6%,19.4%,-0.7,2.5%,-2.1
Nc1nc(N)nc(-c2ccccc2O)n1,34.7%,-6.7%,?,46.6*,3.0%,30.5
COc1ccccc1C(C)Nc1ccc(S(=O)(=O)N2CCN(C)CC2)cc1[N+](=O)[O-] (stereo not given),11.7µM*,/,16.5µM*,/,/,/
O=C(CN1CCCCC1)Nc1ccccc1Oc1ccccc1,?,0.7%,?,-6.2,7.5%,-2.1
CCOc1ccccc1NC(=O)COC(=O)C(Cc1ccccc1)NC(=O)c1ccco1 (stereo not given),35.7%,/,33.2%,/,/,/
CCCCOc1ccc(CCN)cc1Cl,4.6%,5.1%,30.6%,19.9,-0.1%,33.7*
CC1C(=O)C(C)C(c2ccc(Br)cc2)NC1c1ccc(Br)cc1 (stereo not given),?,-39.4%,3.7µM*,-5.0,6.7%,-9.4
COc1cc(C(=O)Nc2nc3ccc4nc(C)sc4c3s2)cc(OC)c1OC,8.0%,10.6%,5.6%,-11.8,/,12.3
COc1cc(OC)c(C(=O)NNC(=S)NC2CCCCC2)cc1OC,2.8%,4.3%,0.0%,-13.6,9.4%,-4.5
O=C(c1cccc(Br)c1)N1CCCc2ccccc21,20.2%,3.1%,?,1.0,-9.9%,-2.1
